For 26 compounds, z-score results are on record in PubChem BioAssay.

Unmarked numbers belong to inactive results.

The nature of the experiment: CREB reporter modulators without forskolin, primary screen, cell-based, PC12, CRE-LacZ reporter, unstimulated (AID 1145). Particulars: no forskolin, luminescence, 4.5 h, higher = more signal, called active from +8 up or from −8 down.
Consider `CCN1C(=O)[C@H]2[C@H]3[C@H](O)[C@H](O)CC(=NOCC=C(C)CCC=C(C)C)[C@@H]3CC[C@H]2C1=O`, for which the z-score is -0.115.

As to `O=C1[C@H]2[C@H]3[C@H](O)[C@H](O)CC(=NOC[C@@H](O)COCc4ccco4)[C@@H]3CC[C@H]2C(=O)N1Cc1ccccc1`, the z-score is -0.294.

In the case of `O=C1[C@H]2CCn3c(=O)n(-c4ccccc4)c(=O)n3[C@H]2[C@H](O)[C@@H]2O[C@H]12`, the z-score is -0.0164.

For the compound `CON=C[C@@H](OC)[C@H](C)C=CCC(=O)OC`, the z-score is 0.257.

Take `CC(C)=CCCC(C)=CCON=C1C[C@@H](O)[C@@H](O)[C@@H]2[C@@H]3C(=O)N(Cc4ccc5c(c4)OCO5)C(=O)[C@@H]3CC[C@@H]12`: the z-score was 0.252.

`CC(=O)OC[C@H]1O[C@H](CC=NO[C@@H](C)c2cc(-c3c(C)cc(C)cc3C)no2)C=C[C@@H]1OC(C)=O`: the z-score was 0.173.

On to `COc1ccc(-c2cnnc(CCCn3ccnc3-c3ccccc3)n2)cc1`, for which the z-score is 1.37.

For `O=C1C2=CC[C@H]3C(=O)N(c4ccc(F)cc4F)C(=O)[C@H]3[C@H]2[C@H](O)[C@@H]2O[C@H]12`, the z-score is -0.202.

For the compound `COC(=O)CC=C[C@@H](C)[C@@H](C=NOC[C@@H](O)COCc1ccco1)OC`, the z-score is -1.05.

Take `COC(=O)[C@H](C)NC(=O)CCC1CC(OC(=O)NCc2cccc3ccccc23)CC2(CCCC(COC(=O)NCCCN3CCCC3=O)O2)O1` (stereo partly specified): the z-score was -0.438.

Consider `CCOC(=O)[C@H](CC(C)C)NC(=O)CCC1CC(OC(=O)NCc2ccc3c(c2)OCO3)CC2(CCCC(COC(=O)NCCc3ccccc3OC)O2)O1` (stereo partly specified), for which the z-score is -0.0755.

Turning to `CO[C@@H](C(C)C)[C@@H](C)C1OC(=O)CC1O` (stereo partly specified), the z-score is -0.0673.

Turning to `Cc1ccc(C(C)C)n1C(=O)OC(C)(C)C`, the z-score was -0.708.

On to `CCOC(=O)[C@H](Cc1ccccc1)NC(=O)CCC1CC(OC(=O)NCc2ccc3c(c2)OCO3)CC2(CCCC(COC(=O)NCCOc3ccccc3)O2)O1` (stereo partly specified), for which the z-score is -0.793.

In the case of `CSCC[C@@H]1NC(=O)CC=C[C@@H](C)COC(=O)[C@H](C)COC1=O`, the z-score was 0.163.

For the compound `CO[C@H]1COC(=O)CCC[C@H](C)[C@@H](OC)COC(=O)CC=C[C@@H]1C`, the z-score was -0.394.

Consider `CC(C)[C@@H](OCc1ccccc1)[C@H](C)C=NO[C@@H](C)c1cn([C@H](CO)Cc2ccccc2)nn1`, for which the z-score is 0.843.

With `CCN1C(=O)[C@H]2[C@@H]3C(=CC[C@H]2C1=O)C(=O)[C@H]1O[C@H]1[C@H]3O`, the z-score is 2.79.

As for `CC(C)=CCCC(C)=CCON=C1C[C@@H](O)[C@@H](O)[C@@H]2[C@@H]3C(=O)N(C4CCCCC4)C(=O)[C@@H]3CC[C@H]12`, the z-score is -0.38.

Take `C=CC[C@@H]1C=C[C@H](ON=C[C@@H](NS(=O)(=O)c2ccc(C)cc2)[C@H](C)C=CCC(=O)OC)[C@@H](CO)O1`: the z-score is 0.848.

Take `COC(=O)[C@H](C)NC(=O)CCC1CC(OC(=O)NCCc2ccc(F)cc2)CC2(CCCC(COC(=O)NCCOc3ccccc3)O2)O1` (stereo partly specified): the z-score was -0.0755.

Turning to `CO[C@@H]1COC(=O)[C@H](COCc2ccccc2)NC(=O)CC=C[C@@H](C)[C@H](OC)COC(=O)[C@@H](C)NC(=O)CC=C[C@H]1C`, the z-score was 0.337.

On to `CC(CCC(=O)OC[C@H]1O[C@H](C#Cc2ccccc2)C=C[C@@H]1Oc1ccc(C)cc1)=NOC[C@@H](C)[C@H](OCc1ccccc1)C(C)C`, for which the z-score was -0.399.

Turning to `COC(=O)[C@H](C)NC(=O)CC=C[C@@H](C)[C@@H]1C=C[C@H](O)[C@@H](CO)O1`, the z-score was -0.434.

On to `C=CC[C@@H]1C=C[C@H](ON=C(C)CCN2CCCc3nc(C)c(C)cc32)[C@@H](CO)O1`, for which the z-score was -0.0824.

Take `O=C1C=C[C@@H](O)[C@@H]2[C@@H]3C(=O)N(Cc4ccccc4)C(=O)[C@@H]3CC[C@@H]12`: the z-score is -0.566.
